Bioassay records as filed in PubChem.
L3MBTL1 block: blocks human L3MBTL1 | actives 0.66% (n = 230,000) | AlphaScreen L3MBTL1–H3K9me1 peptide binding | Potency, µM (doses to about 57.1 µM), for inactives: at the highest dose activity, negative = inhibition, actives largely listed as inhibitors | Q9Y468; further: on the % scale 0 is the no-effect control and ±100 the full control effect; nearly all actives have a fitted effect of over 60% in size
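L3MBTL1 (50 nM) pre-complexed 30 min with biotinylated H3(1-15)K9me1 peptide (75 nM), then compounds added for 30 min at room temperature; AlphaScreen streptavidin donor/nickel chelate acceptor beads (10 ug/mL final) read after 30 min dark incubation.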
Sfp inh: inhibitors of Bacillus subtilis Sfp phosphopantetheinyl transferase; AID 1490; actives 3.5% (n = 310,000); Q9F4F7; Biochemical Sfp PPTase activity, qHTS; Potency, µM, inactives show largest response in the series, negative = inhibition, usual class: inhibitors;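 further: the enzyme is Sfp with the accession as filed and its product quenches rhodamine fluorescence; 0% = enzyme reaction without inhibitor and -100% = no enzyme wells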
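Buffer: 50 mM Hepes-Na pH 7.6, 10 mM MgCl2, 0.01% Nonidet P-40, 0.01% BSA. Enzyme 15 nM, pre-exposed to compound 15 min; substrates then added and fluorescence change tracked over 30 min.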
BAZ2B block: blocks human BAZ2B; Q9UIF8; actives 4.4% (n = 360,000); AlphaScreen BAZ2B-H3K14Ac peptide displacement; Potency, µM (series often up to 114 µM), inactives show at the highest dose activity change, negative = inhibition, usual class: inhibitors; further: on the % scale 0 is the no-effect control and ±100 the full control effect; nearly all actives have a fitted effect of over 60% in size
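AlphaScreen displacement of biotin-H3(5-23)K14Ac peptide (50 nM final) from BAZ2B (50 nM final) in PBS pH 7.4, 0.01% Tween-20; complex preformed 30 min RT, then compounds (top 110 uM) 30 min RT, beads 20 min dark.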
JMJD2A Tudor: blocks the human JMJD2A Tudor domain; Potency, µM (doses to about 114 µM), for inactives: at the top dose activity change, negative = inhibition, hits mostly inhibitors; O75164; actives 4.4% (n = 390,000); AID 504339; AlphaScreen JMJD2A-Tudor / H3K4me3 peptide binding; further: on the % scale 0 is the no-effect control and ±100 the full control effect; nearly all actives have a fitted effect of over 50% in size
G9a block: blocks human histone lysine methyltransferase G9a; G9a H3K9 monomethylation, AlphaScreen, 2 h; actives 8.8% (n = 350,000); Q96KQ7; Potency, µM (doses to about 102 µM), inactives show at the top dose activity, negative = inhibition, actives largely listed as inhibitors; further: on the % scale 0 is the no-effect control and ±100 the full control effect; nearly all actives have a fitted effect of over 75% in size
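Quantitative HTS format: methyltransferase activity on a biotin-tagged H3K9 peptide is measured by AlphaScreen, using a rabbit anti-monomethyl-H3K9 antibody with streptavidin donor and anti-IgG acceptor beads. Final levels are 20 nM enzyme, 500 nM peptide, 20 uM SAM; 2 h RT.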
HP1b binding inh: inhibitors of HP1-beta chromodomain binding to methylated histone tails. actives 0.56% (n = 390,000). AID 540317. Potency, µM (highest dose often 114 µM), for inactives: at the highest dose activity change, negative = inhibition, most hits filed as inhibitors. AlphaScreen HP1-beta / biotin-H3K9me3 peptide binding. P83916; further: nearly all actives have a fitted effect of over 70% in size
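Compound inhibition of the preformed complex between 50 nM HP1-beta and 50 nM biotinylated H3K9me3 peptide was read by AlphaScreen. Buffer was PBS pH 7.4 with 0.01% Tween-20. Incubations ran 30 min at room temperature, with 10 ug/mL donor/acceptor beads.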
The depositor's hits bear a star; ? = inconclusive; . = no result shown; [ ] = another dose, or the depositor's remark. Shown are actives, neighbours in structure and some others; about 12% of the full set was active somewhere. The call rests on the fitted dose curve; in most records, active means well fitted curve in the direction sought with a large enough effect; inconclusive means small, poorly fitted or top-dose-only effect, or another doubt; inactive means no such curve, though single readings can be large; an effect the other way counts as inactive or inconclusive. Potency means the concentration at half of the fitted maximal effect.

SMILES	L3MBTL1 block	Sfp inh	BAZ2B block	JMJD2A Tudor	G9a block	HP1b binding inh
CC(C)Cn1[nH]c2c3c(ccc2c1=O)C(=O)c1ccccc1C3=O	-24%	-3%	10µM*	-30%	?	-22%
COC(=O)C1=C(C(=O)OC)[C@@H]2Nc3ccccc3[C@@]23C[C@@H](C(=O)OC)N(C(=O)c2cccs2)C3=N1	.	-14%	.	-24%	.	48%
CCCCn1c(C)csc1=Nc1cccnc1	-12%	-11%	?	-33%	?	-15%
CCN(CC)C(=N)/C(C#N)=N/Nc1ccccc1	-3%	10%	-15%	79µM*	.	?
CCCn1c(=S)[nH]c2cc(C(=O)N3CCN(C(=O)OCC)CC3)ccc2c1=O	.	-17%	-18%	-2%	9%	54%
COc1ccc(NC(=S)NC(NC(=O)c2cccc3ccccc23)C(Cl)(Cl)Cl)c([N+](=O)[O-])c1 (stereo not drawn)	.	-2%	?	?	45µM*	-21%
Cc1cc(C)c(OCCCn2ccnc2)c(C)c1	4%	15%	?	-24%	-12%[59 µM]	25%
O=C(NCc1ccc(Cl)cc1)C(=O)Nc1nccs1	9%	-9%	-13%	-8%[11.4 µM]	50µM*	21%
Cc1cccc(C)c1-n1c(C)cc(/C=N/NC(=O)CSc2ncccn2)c1C	-2%	?	45µM*	50µM*	17%[59 µM]	?
COc1ccc(C2CC(c3ccc4ccccc4c3)=NN2C(=O)CSc2ncccn2)cc1 (stereo not drawn)	-11%	-8%	-1%	-22%	40µM*	17%
COc1ccc(C)c2sc(N(CCN(C)C)C(=O)c3ccc4ccccc4c3)nc12	.	-30%	?	?	50µM*	-16%
Nc1cc(N)cc(C(=O)OCC(=O)Nc2cc(S(=O)(=O)N3CCCCC3)ccc2Cl)c1	-13%	16%	25µM*	35µM*	32µM*	50µM*
Cc1ccc2nc(-c3ccc(N4C(=NC(=O)CCC(=O)O)SC5CS(=O)(=O)CC54)cc3)sc2c1 (stereo not drawn)	13µM*	-6%	?	?	45µM*	?
COC(=O)c1c(NC(=O)COc2cc(C)c(Cl)c(C)c2)sc2c1CCCC2	.	.	24%	-15%	7.1µM*	?
Cc1ccc2nc(-c3cc(N)cc(N)c3)oc2c1	-4%	12%	50µM*	?	-42%[59 µM]	-30%
Cc1occc1C(=O)N/N=C/c1ccccn1	21%	63µM*	?	-25%	.	34%
CCc1ccc(OCc2nnc(SCc3ccc(C(=O)O)cc3)o2)cc1	-3%	0%	?	-16%	.	.
COc1ccc(/C=C2\Sc3ccc(C(=O)N4CCN(Cc5ccccc5)CC4)cc3N(C)C2=O)cc1OC	.	-2%	?	?	71µM*	-28%[57 µM]
CC(NCC(=O)NC(=O)NCCC1=CCCCC1)c1ccc(S(N)(=O)=O)cc1 (stereo not drawn)	.	.	.	22µM*	.	?
CC(=O)N1CCC(=NNC(=O)CSc2cc(C)c(Br)cc2C)CC1	3%	9%	9%	-6%	-10%	40%
CCN(CC)C(=O)c1sc(NC(=O)c2ccc3c(c2)OCO3)c(C(N)=O)c1C	.	4%	-10%	6%	.	14%
COc1ccc(OC)c(N/C(C)=C/C(=O)c2ccncc2)c1	0%	2%	?	?	40µM*	-5%
CC(=O)Nc1ccc(NC(=S)NC(=O)/C=C/c2ccco2)cc1	2%[2.29 µM]	-28%	?	?	2%[0.501 µM]	7%
C/C(CCC1CC(C)OC1=O)=N/Nc1nc(-c2ccccc2)cs1 (stereo not drawn)	-12%	50µM*	?	?	8.9µM*	-33%
Cc1ccc(C)c(N=Nc2ccc(O)c3ncccc23)c1	.	6%	20µM*	8.9µM*	11µM*	?
SMILES	L3MBTL1 block	Sfp inh	BAZ2B block	JMJD2A Tudor	G9a block	HP1b binding inh
Fc1cc(F)cc(-c2oncc2-c2nnnn2-c2ccccc2)c1	9%	27%	3%	79µM*	7%[59 µM]	3%
CCN1C(C)=C(C)S/C1=C1\SC(=S)N(N)C1=O	10%	20µM*	-19%	-1%[57.1 µM]	.	18%
CCCC(=O)OCCNc1cc(Sc2nccn2C)c2nonc2c1[N+](=O)[O-]	-1%	35µM*	-25%	-16%	28µM*	-32%
O=c1ccc(-c2ccccc2)nn1Cc1ccc(F)cc1Cl	.	0%	40%	24%	82%	122%
COC(=O)[C@]1(Cc2ccccc2)N[C@H](CN(C)C(=O)Nc2ccc(C(F)(F)F)cc2)[C@@H]2C(=O)N(C)C(=O)[C@@H]21	11%	.	.	-18%	.	19%
O=C(C1CCC(=O)N(C2CC2)C1)N(CCO)Cc1ccccc1 (stereo not drawn)	.	24%	-23%	7%	-5%	22%
CC(C)CC1NC(=O)N(CC(=O)N(C)C2CCCCC2)C1=O (stereo not drawn)	-2%	.	.	-2%	.	55%
CCN(C(=O)Cc1cccs1)c1nnc(-c2cccnc2)s1	.	-11%	?	-19%	2.8µM*	34%
CCc1ccc(Nc2n[n+](-c3ccccc3)c(-c3ccc(OCc4ccccc4)cc3)s2)cc1	-6%	-7%	50µM*	-27%	?	21%
Cc1ccc(C(=O)c2c(C)oc3c2C(=O)C(=O)c2ccccc2-3)cc1	?	50µM*	32µM*	45µM*	?	18µM*
CCOc1cc(C(=O)Nc2ccc3oc(-c4ccc(CC)cc4)nc3c2)cc(OCC)c1OCC	.	.	-12%	-9%	-31%[59 µM]	21%
COCCn1c(SCC(=O)Nc2cccc(C)c2C)nc2c(oc3ccccc32)c1=O	.	.	-2%	-5%	13%[59 µM]	40%
O=C1c2cccc3c([N+](=O)[O-])ccc(c23)C(=O)N1c1ccc(Cl)cn1	-11%	-13%	45µM*	?	?	?
O=C(c1cc(C2CC2)nn1-c1ccccc1)N1CCN(c2ccccc2O)CC1	-8%	.	.	-34%	.	8%
S=c1[nH]nc(-c2cc(-c3ccccc3)n[nH]2)n1/N=C/c1ccccc1	.	-11%	-14%	56µM*	-127%[59 µM]	32%
O=C(Nc1cccc(F)c1)N1CC[C@@]2(CCCN(S(=O)(=O)c3ccccc3)C2)C1	.	4%	.	.	0%[12.7 µM]	.
Cc1ccccc1NC(=O)CN1C(=O)C2C3CC(C(Br)C3Br)C2C1=O (stereo not drawn)	-6%	56µM*	-11%	?	5µM*	?
COC(=O)c1ccc(/C=N/NC(=O)C(=O)NCC2CCCO2)cc1 (stereo not drawn)	11%	7%	-3%	-14%	.	43%
COc1ccc(C)cc1NC(=O)CSc1nnc(-c2ccco2)n1Cc1ccco1	-14%	-19%	-36%	?	56µM*	-19%
COCC(C)n1c(C)cc(C(=O)CSc2ncccn2)c1C (stereo not drawn)	-3%	-7%	?	-15%	35µM*	24%
COC(=O)C1CCN(C(=O)Cc2c(OC)ccc3cc(Br)ccc23)CC1	-19%	56µM*	?	-19%	-32%	31%
